The campaign covered roughly 2,100 compounds. About 320 (15%) were called active. Roughly 52% stayed inconclusive and do not appear here. Calls follow the shape of the dose curve; as a rule, active = well fitted cell-killing curve with a large enough effect; inconclusive = small, poorly fitted or top-dose-only effect, or effect the other way; inactive = flat fitted curve, though single readings scatter. The list shows a part of the results. A call without a number means that no potency is given here.
Potency is read from the fitted curve at half-maximal effect.

This test in a line: Viability Counterscreen for CMV-Luciferase Assay of Inhibitors of ATXN expression. Also: nearly all actives have a fitted effect of over 55% in size. The conditions noted are these: HEK-293 CMV-luciferase cells viability, protease fluorescence, 24 h. Summed up: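 In the same wells, a multiplexed format measured viability and then the CMV-luciferase signal in HEK-293 cells following 24 hr compound exposure at several concentrations. The viability substrate was Gly-Phe-AFC at 25 uM final.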
For orientation: The purpose of a counterscreen is to sort out artefacts and off-target activity.
Turning to `COc1cccc(/C=N/NC(=O)c2ccc(-c3ccccc3)cc2)c1O`, the Potency result is “inactive”.

As for `C=CCOC(=O)C1=C[C@@H](c2ccc3c(c2)OCO3)C[C@@H](OCCCCO)O1`, the Potency result was “inactive”.

Take `CC1CCCN(S(=O)(=O)c2ccc(C(=O)Nc3nnc(-c4ccccc4Cl)o3)cc2)C1` (centres undefined): the Potency result was “inactive”.

Turning to `O=S(=O)(Cc1cc(NCc2ccccc2)nc(-c2ccccn2)n1)c1ccccc1`, the Potency result was “inactive”.

As to `Cc1cccn2c(Nc3ccccc3)c(-c3ccccn3)nc12`, the Potency result was “inactive”.

As for `C[C@@H]1CC=C[C@@H]2[C@H]1C(=O)N(Cc1ccccc1)[C@H]2c1ccccc1Br`, the Potency result is “inactive”.

With `COc1cccc(-c2cc3nc(-c4ccccc4)cc(N4CCN(C(=O)c5ccoc5)CC4)n3n2)c1`, the Potency result is “inactive”.

As to `CN1C2CCC1/C(=C\c1ccccc1)C(=O)/C2=C\c1ccccc1`, the Potency is 10 µM (active).

With `C(=N\Nc1ccc2nncn2n1)/c1ccccn1`, the Potency is 11.2 µM (active).

`O=C(C1CC(=O)N(c2ccc3c(c2)OCCO3)C1)N1CCN(c2ccccc2)CC1` (centres undefined): the Potency result was “inactive”.

For the compound `COc1cccc(C(=O)NC2CC3CCCC(C2)N3CC(=O)Nc2ccccc2C(F)(F)F)c1` (centres undefined), the Potency entry is “inactive”.

In the case of `Cc1[nH]n(-c2ccccc2)c(=O)c1C=Nc1cccc2cccnc12`, the Potency entry was “inactive”.

In the case of `CN(C)CCNc1ccc2ncn3c4ccc(O)cc4c(=O)c1c23`, the Potency entry is “inactive”.

Turning to `CSc1sc(-c2nnc(SCC(=O)Nc3ccc(Cl)cc3)n2C)c2c1C=CCC2`, the Potency entry is “inactive”.

On to `COc1ccc(Nc2oc(COc3ccccc3OC)nc2C#N)cc1`, for which the Potency result was “inactive”.

Regarding `Cc1cccc(/C=N/NC(=O)c2cccc(Cl)c2)n1`, the Potency entry was “inactive”.

`Cc1nc2ncnn2c(N2CCN(c3cccc(C(F)(F)F)c3)CC2)c1C`: the Potency entry was “inactive”.

In the case of `Cc1nn(-c2ccccc2)c2nc(-c3cccs3)cc(C(=O)NN)c12`, the Potency result is “inactive”.

As to `C/C(=N\NC(=O)c1cc(-c2cccnc2)nc2ccccc12)c1ccc(O)cc1O`, the Potency entry was “inactive”.

With `O=C(c1cccc(Cl)c1)c1nn(-c2ccccc2)c(=O)cc1C(F)(F)F`, the Potency was 22.4 µM (active).

For `CCn1c2ccccc2c2cc(NC(=O)COC(=O)c3ccccc3F)ccc21`, the Potency result was “inactive”.

`CC(=O)c1sc(C(C)(C)C)cc1NC(=O)/C=C/C(=O)O`: the Potency entry was “inactive”.

In the case of `COc1ccc(NC(C)C(=O)N/N=C/c2c(O)ccc3ccccc23)cc1` (centres undefined), the Potency is 8.91 µM (active).

As for `NC(=O)c1c(NC(=O)c2ccc(S(=O)(=O)N3CCOCC3)cc2)sc2c1CCCCC2`, the Potency entry is “inactive”.

As for `CCCCn1c(N)c(S(=O)(=O)c2ccc(C)cc2)c2nc3ccccc3nc21`, the Potency result was “inactive”.

`Cc1[nH]c(=O)c(C(=O)/C=C/c2ccccc2)c2c1CCCC2`: the Potency is 11.2 µM (active).

As to `CCc1nc2c(OCCOc3ccc(F)cc3)cccn2c1N(C=O)Cc1ccc(OC)cc1`, the Potency entry is “inactive”.

Consider `O=C1CN(C(=O)c2c(F)cccc2F)C(c2ccc(F)cc2)c2cc(Br)ccc2N1` (centres undefined), for which the Potency result was “inactive”.

As to `N#C/C(=C\Nc1ccc2cn[nH]c2c1)c1nc(-c2ccc(Cl)cc2)cs1`, the Potency result was “inactive”.

`CCn1c(CCC(=O)Nc2nc3c(s2)CCCC3)nc2cc(S(=O)(=O)N(C)C)ccc21`: the Potency entry is “inactive”.

As for `Cc1csc2ncnc(NC3CCN(Cc4ccccc4)CC3)c12`, the Potency result is “inactive”.

Turning to `Cc1ccc(CN2CC(C(=O)Nc3ncc(C)s3)CC2=O)cc1` (centres undefined), the Potency entry was “inactive”.

As for `O=C1N(c2ccccc2)C[C@@H]2C[C@@H](c3cc4ccccc4o3)N3CCC[C@@]123`, the Potency was 0.355 µM (active).

Turning to `CCOc1ccc(NC(=O)Nc2nnc(CC(=O)NCc3ccccc3)s2)cc1`, the Potency entry was “inactive”.

With `CC1=C(CC[C@@H](C)CO)OC2CC3C4CCC5CC(O)CCC5(C)C4CC(=O)C3(C)C12` (some centres undefined), the Potency entry is “inactive”.

Take `O=C(N/N=C/c1cc(Br)ccc1O)c1ccncc1`: the Potency result was “inactive”.

`O=C(NN=C1CCCC1)c1cc(-c2ccc(F)cc2)nc2ccccc12`: the Potency result is “inactive”.

Turning to `CCCOc1ccccc1C1NC(=O)NC(C)=C1C(=O)OCc1ccccc1` (centres undefined), the Potency entry is “inactive”.

For `CCN1c2ccccc2NC2N=C(OC)C(c3ccccc3)C21` (centres undefined), the Potency was 12.6 µM (active).

As to `Cc1cc(N/N=C/c2ccccc2[N+](=O)[O-])nc(-n2nc(C)cc2C)n1`, the Potency was 12.6 µM (active).

For `COc1ccc(-c2nc(CN3CCN(c4ncnc5ccccc45)CC3)c(C)o2)c(OC)c1`, the Potency result was “inactive”.

Turning to `O=C(CN1C(=O)c2ccccc2S1(=O)=O)Nc1ncc(Cl)cc1Cl`, the Potency result was “inactive”.

Turning to `Oc1ccc(Cl)cc1Sc1cc(Cl)ccc1O`, the Potency is 20 µM (active).

Regarding `Cc1ccc(OCCn2cc(/C=N/NC(=O)c3ccncc3)c3ccccc32)cc1`, the Potency entry was “inactive”.

The values above are taken from PubChem BioAssay AID1745849 (National Center for Advancing Translational Sciences (NCATS), 2022).
